Molecules are shown by their SMILES. “And” between values parts separate entries of the source, which are not always exact repeats. Identical values can stand only once. Inconclusive results are not listed. A structure can be active in one record and inactive in another. The source made the active and inactive calls. Unless noted, calls follow the shape of the dose curve; as a rule, active = well fitted curve in the direction sought with a large enough effect in the repeat runs; inconclusive = weak or mixed curves; inactive = no such curve, though single readings can be large; an effect the other way counts as inactive or inconclusive.

Here are results for seven compounds from PubChem BioAssay (Tox21).

In assay [1] the target is Estrogen receptor beta (Homo sapiens) (UniProt Q92731). Kind of assay: qHTS assay to identify small molecule agonists of the estrogen receptor beta (ER-beta) signaling pathway (AID 1259377; active = well fitted activation curve with a large enough effect in the signal ratio in the repeat runs, not every such curve was filed as active; the % refers to the signal ratio). A digest of the protocol:
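ER-beta-UAS-bla HEK293T cells in medium with 2% charcoal-stripped FBS were exposed to compounds for 16 h at 37C. Beta-lactamase reporter activity was read as fluorescence after 2 h with LiveBLAzer B/G FRET substrate at room temperature.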

Assay [2] shares this target. Kind of assay: qHTS assay to identify small molecule antagonists of the estrogen receptor beta (ER-beta) signaling pathway (AID 1259378; active = well fitted inhibition curve with a large enough effect in the signal ratio in the repeat runs, not every such curve was filed as active; the % refers to the signal ratio; also: potency is read from the fitted curve at half-maximal effect). A digest of the protocol: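 ER-beta-UAS-bla HEK293T cells in 2% charcoal-stripped FBS medium treated with compound plus 1nM final 17-beta-estradiol for 16 hr at 37C. Beta-lactamase reporter read by FRET substrate fluorescence after 2 hours at room temperature.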
A general note: Quantitative high-throughput screening tests each substance at several concentrations.

The nature of assay [3]: qHTS assay to identify small molecule agonists of the androgen receptor (AR) signaling pathway in the presence of an antagonist - cell viability counter screen (AID 1259379). Also: nearly all actives have a fitted effect of over 25% in size. Also: potency is read from the fitted curve at half-maximal effect.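 As to activity change, negative = cytotoxicity: MDA-kb2 human breast cancer cells carrying an MMTV luciferase reporter; series mostly up to about 92 µM.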 The gist of the method: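 Counter screen for cell viability run in parallel with the AR agonist-mode luciferase assay. MDA-kb2 cells were co-treated with nilutamide (3.0uM final) and compounds, then incubated 16 hr at 37C, and CellTiter-Fluor fluorescence was measured.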

Assay [4] in a line: qHTS assay to identify small molecule agonists of the estrogen receptor beta (ER-beta) signaling pathway - cell viability counter screen (AID 1259380). Also: nearly all actives have a fitted effect of over 30% in size. Also: potency is read from the fitted curve at half-maximal effect. A digest of the protocol:
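In this qHTS counter screen, HEK293T cells carrying an ER-beta/UAS beta-lactamase reporter, grown in 2% charcoal-stripped FBS, received compound for 16 hr; ATP-based CellTiter-Glo luminescence was then read after 30 min at room temperature.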

Assay [5] is described as follows: qHTS assay to identify small molecule antagonists of the estrogen receptor beta (ER-beta) signaling pathway - cell viability counter screen (AID 1259382). Also: nearly all actives have a fitted effect of over 55% in size. Also: potency is read from the fitted curve at half-maximal effect. As to activity change, negative = cytotoxicity: series mostly up to about 92 µM. A digest of the protocol:
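HEK293T ER-beta-UAS-bla, 2% charcoal-stripped FBS; compounds + 1nM E2 16 hr 37C; CellTiter-Glo luminescence, 30 min RT.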

Assay [6] in a line: qHTS assay to identify small molecule agonists or antagonists of the thyroid stimulating hormone receptor (TSHR) signaling pathway - wild type cell line counter screen (AID 1259384; calls by dose curve). A digest of the protocol: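 Wild-type Hek293 cells, 800/well, 18 h at 37C, then compound with Ro20-1724 for 30 min RT. cAMP by HTRF (cAMP-d2/anti-cAMP cryptate), 1 h RT, fluorescence read. 15 concentrations, triplicates.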

Assay [7] can be described thus: qHTS assay to identify small molecule agonists of the estrogen receptor alpha (ER-alpha) signaling pathway in the presence of an antagonist - cell viability counter screen (AID 1259386).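 Also: cells exposed to compounds for 22 h at 37 °C before the viability read; nearly all actives have a fitted effect of over 30% in size.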 Also: potency is read from the fitted curve at half-maximal effect. As to activity change, negative = cytotoxicity: series mostly up to about 92 µM. The gist of the method: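 Steps: 5-day stripped-FBS culture; seed and incubate 24hr; add ICI-182,780 (10.0nM final); pin 15-point compound titration; incubate 22hr at 37C; add CellTiter-Fluor at 21hr; read fluorescence.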

Assay [8] has as its target Progesterone receptor (Homo sapiens) (UniProt P06401). Kind of assay: qHTS assay to identify small molecule agonists of the progesterone receptor (PR) signaling pathway (AID 1346784; calls by dose curve; also: nearly all actives have a fitted effect of over 30% in size). The gist of the method: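 PR-UAS-bla HEK 293T cells (beta-lactamase reporter under UAS) in 2% charcoal-stripped FBS, dosed with 23 nL compound after 6 hr, incubated 16hr at 37C. LiveBLAzer B/G FRET substrate added, fluorescence read after 2 hours.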

For assay [9] the target is unchanged. As to the kind of experiment: qHTS assay to identify small molecule antagonists of the progesterone receptor (PR) signaling pathway (AID 1346795; active = well fitted inhibition curve with a large enough effect in the signal ratio in the repeat runs, not every such curve was filed as active; the % refers to the signal ratio; also: potency is read from the fitted curve at half-maximal effect). A digest of the protocol: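 PR-UAS-bla HEK293T cells with beta-lactamase reporter under UAS control, in 2% charcoal-stripped FBS, treated with compounds plus 1 nM promegestone (R5020, final) for 16 hr at 37C. Read-out: FRET beta-lactamase substrate fluorescence after 2 hr at room temperature.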

Assay [10] can be described thus: qHTS assay to identify small molecule antagonists of the progesterone receptor (PR) signaling pathway - cell viability counter screen (AID 1346798). Also: nearly all actives have a fitted effect of over 50% in size. Also: potency is read from the fitted curve at half-maximal effect. As to activity change, negative = cytotoxicity: series mostly up to about 92 µM. The gist of the method: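 PR-UAS-bla HEK293T cells, 3,000/well in 2% charcoal-stripped FBS medium, dosed with compounds plus R5020 agonist and incubated 16 h at 37C. Viability then measured in the same wells by CellTiter-Glo luminescence after 30 min at RT.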

Assay [11] can be described thus: qHTS assay to identify small molecule agonists of the progesterone receptor (PR) signaling pathway - cell viability counter screen (AID 1346799; calls by dose curve; also: nearly all actives have a fitted effect of over 45% in size). The gist of the method: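 Counter screen in the PR-UAS-bla HEK293T wells (2% charcoal-stripped FBS, 16 h compound exposure at 37 C) after the bla read. CellTiter-Glo added, 30 min at room temperature, luminescence read as cell viability.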

Assay [12] can be described thus: qHTS assay to identify small molecule antagonists of the TGF-beta/Smad signaling pathway - cell viability counter screen (AID 1346824). Also: nearly all actives have a fitted effect of over 50% in size. A digest of the protocol:
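SBE-bla HEK 293T cells, incubated overnight, then compound plus 0.25 ng/mL TGF-beta1 (stock added) for 5 hr at 37 C. Viability was read in the same wells by CellTiter-Glo luminescence after 30 min at room temperature.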

Assay [13] in a line: qHTS assay to identify small molecule agonists of the TGF-beta/Smad signaling pathway - cell viability counter screen (AID 1346829). Also: top concentration of the series differs between compounds; nearly all actives have a fitted effect of over 45% in size. A digest of the protocol:
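Cytotoxicity counter screen: CellTiter-Glo luminescence (30 min, room temperature) measured in the SBE-bla HEK 293T reporter wells after 5 hr compound treatment at 37 C and the 2 hr substrate step.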

Assay [14] in a line: qHTS assay to identify small molecule agonists of the TGF-beta/Smad signaling pathway (AID 1346859; active = well fitted activation curve with a large enough effect in the signal ratio in the repeat runs, not every such curve was filed as active; the % refers to the signal ratio; also: series mostly up to about 77 µM). The gist of the method: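 SBE-bla HEK293T cells plated overnight, then compound exposure for 5 h at 37 C. Beta-lactamase reporter read with LiveBLAzer B/G FRET substrate after 2 h at room temperature, fluorescence at 405 nm excitation, 460/530 nm emission.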
The target of assay [15] is Thyrotropin-releasing hormone receptor (Homo sapiens) (UniProt P34981). Kind of assay: qHTS assay to identify small molecule antagonists of the thyrotropin-releasing hormone receptor (TRHR) signaling pathway (AID 1346877; active = well fitted inhibition curve with a large enough effect in the repeat runs, not every such curve was filed as active; also: series mostly up to about 51 µM). A digest of the protocol:
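Human TRHR in HEK293 cells; inhibition of the intracellular calcium rise triggered by 1 nM TRH was followed by fluorescence over 3 min. Compounds were run at 15 concentrations, three replicates each.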

Assay [16] has the same target. As to the kind of experiment: qHTS assay to identify small molecule agonists of the thyrotropin-releasing hormone receptor (TRHR) signaling pathway (AID 1346891; calls by dose curve; also: series mostly up to about 58 µM). The gist of the method: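 HEK293 cells expressing TRHR plated 18 h at 37 C/5% CO2, calcium dye-loaded 2 h at 37 C, then compound added (agonist mode); kinetic calcium fluorescence read 3 min at 1 s intervals; 15 concentrations in triplicate.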

Assay [17] in a line: Human pregnane X receptor (PXR) small molecule agonists, qHTS cell viability counter screen (AID 1346977). Also: nearly all actives have a fitted effect of over 50% in size. Also: potency is read from the fitted curve at half-maximal effect. The gist of the method:
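PXR-Luc HepG2 cells (2,000/well, 5% charcoal-stripped FBS) preincubated 5 hr, then exposed to compounds 24 hr at 37 C. Viability read in the same wells by CellTiter-Fluor fluorescence, reagent added at 23 hr, 1 hr incubation.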

Assay [18] concerns the target Estrogen receptor (Homo sapiens) (UniProt P03372). Kind of assay: qHTS assay to identify small molecule agonists of the estrogen receptor alpha (ER-alpha) signaling pathway in the presence of an antagonist (AID 1259383; calls by dose curve; also: top concentration of the series differs between compounds; nearly all actives have a fitted effect of over 15% in size). The gist of the method:
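ER-alpha agonism measured under antagonist challenge: 10.0nM ICI-182,780 (final) plus compound, 15 concentrations, 22hr, VM7Luc4E2 ERE-luciferase cells. Read by luminescence.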
% is scaled to controls: 0 for no effect and ±100 for the full control effect.

Thyrotropin-releasing hormone receptor (Homo sapiens), sequence (P34981 whole entry, looked up): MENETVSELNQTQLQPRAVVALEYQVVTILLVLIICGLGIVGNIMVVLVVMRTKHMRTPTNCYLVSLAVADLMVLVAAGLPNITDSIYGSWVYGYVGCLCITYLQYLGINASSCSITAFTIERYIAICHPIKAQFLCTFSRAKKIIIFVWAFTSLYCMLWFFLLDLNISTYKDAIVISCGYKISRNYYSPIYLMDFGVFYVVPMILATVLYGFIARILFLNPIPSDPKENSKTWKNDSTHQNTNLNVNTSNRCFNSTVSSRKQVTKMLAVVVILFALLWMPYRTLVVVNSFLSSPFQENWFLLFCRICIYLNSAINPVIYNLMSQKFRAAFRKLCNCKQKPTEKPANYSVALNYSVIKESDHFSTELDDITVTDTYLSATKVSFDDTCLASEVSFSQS
Progesterone receptor (Homo sapiens), sequence (P06401 whole entry, looked up): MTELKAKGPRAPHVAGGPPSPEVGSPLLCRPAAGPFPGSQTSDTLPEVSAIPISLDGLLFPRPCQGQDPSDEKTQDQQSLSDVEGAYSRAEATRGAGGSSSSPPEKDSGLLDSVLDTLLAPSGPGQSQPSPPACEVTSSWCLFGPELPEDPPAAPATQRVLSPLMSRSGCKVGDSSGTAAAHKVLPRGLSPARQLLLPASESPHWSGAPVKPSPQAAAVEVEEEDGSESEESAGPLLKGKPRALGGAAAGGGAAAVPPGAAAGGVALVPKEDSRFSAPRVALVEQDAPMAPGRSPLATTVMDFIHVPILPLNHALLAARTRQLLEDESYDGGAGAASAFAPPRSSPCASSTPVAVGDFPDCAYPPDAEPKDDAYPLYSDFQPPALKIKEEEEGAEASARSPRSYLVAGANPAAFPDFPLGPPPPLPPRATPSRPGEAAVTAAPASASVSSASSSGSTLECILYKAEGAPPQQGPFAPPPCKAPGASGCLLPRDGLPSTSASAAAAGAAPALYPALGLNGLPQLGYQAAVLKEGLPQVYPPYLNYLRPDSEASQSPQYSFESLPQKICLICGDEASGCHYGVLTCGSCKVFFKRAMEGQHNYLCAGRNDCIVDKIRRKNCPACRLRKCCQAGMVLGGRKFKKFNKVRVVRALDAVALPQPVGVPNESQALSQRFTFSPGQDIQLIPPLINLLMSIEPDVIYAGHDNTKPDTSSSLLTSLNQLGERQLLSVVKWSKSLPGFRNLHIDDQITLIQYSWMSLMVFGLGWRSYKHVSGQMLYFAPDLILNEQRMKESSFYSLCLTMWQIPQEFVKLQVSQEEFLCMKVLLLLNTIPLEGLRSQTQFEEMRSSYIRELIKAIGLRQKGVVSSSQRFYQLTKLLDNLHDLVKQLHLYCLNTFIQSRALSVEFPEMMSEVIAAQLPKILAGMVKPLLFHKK
Estrogen receptor beta (Homo sapiens), sequence (Q92731 whole entry, looked up): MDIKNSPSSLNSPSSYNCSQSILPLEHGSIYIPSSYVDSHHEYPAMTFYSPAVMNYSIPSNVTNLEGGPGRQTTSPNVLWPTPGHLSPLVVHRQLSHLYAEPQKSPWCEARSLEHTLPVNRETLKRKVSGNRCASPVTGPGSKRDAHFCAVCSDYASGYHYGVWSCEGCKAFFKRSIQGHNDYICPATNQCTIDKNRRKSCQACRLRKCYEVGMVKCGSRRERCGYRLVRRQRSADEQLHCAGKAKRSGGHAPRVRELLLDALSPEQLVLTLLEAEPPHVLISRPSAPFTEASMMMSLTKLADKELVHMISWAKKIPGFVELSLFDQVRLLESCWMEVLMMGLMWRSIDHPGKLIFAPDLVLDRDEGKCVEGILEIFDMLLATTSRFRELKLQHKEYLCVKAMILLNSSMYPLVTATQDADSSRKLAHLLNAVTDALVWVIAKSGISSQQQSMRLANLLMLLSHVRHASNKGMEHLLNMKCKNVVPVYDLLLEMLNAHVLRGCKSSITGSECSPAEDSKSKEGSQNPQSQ
Estrogen receptor (Homo sapiens), sequence (P03372 whole entry, looked up): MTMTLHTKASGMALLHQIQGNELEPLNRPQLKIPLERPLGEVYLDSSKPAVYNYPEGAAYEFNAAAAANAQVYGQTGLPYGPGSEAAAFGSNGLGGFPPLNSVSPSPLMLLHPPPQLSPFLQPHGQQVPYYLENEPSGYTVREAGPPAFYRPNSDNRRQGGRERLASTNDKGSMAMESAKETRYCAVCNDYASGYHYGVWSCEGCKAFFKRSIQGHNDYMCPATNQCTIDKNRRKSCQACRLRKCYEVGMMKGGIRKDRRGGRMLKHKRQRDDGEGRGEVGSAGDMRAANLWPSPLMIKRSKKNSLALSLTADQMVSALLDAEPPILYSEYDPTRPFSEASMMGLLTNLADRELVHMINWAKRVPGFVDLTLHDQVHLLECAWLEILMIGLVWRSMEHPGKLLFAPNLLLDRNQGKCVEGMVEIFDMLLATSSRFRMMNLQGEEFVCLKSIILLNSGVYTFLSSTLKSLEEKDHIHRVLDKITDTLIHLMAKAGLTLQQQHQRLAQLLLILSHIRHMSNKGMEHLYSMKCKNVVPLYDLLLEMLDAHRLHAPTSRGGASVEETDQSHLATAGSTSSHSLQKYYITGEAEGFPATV

As for `CCCCC(CC)COP(=O)(OCC(CC)CCCC)OCC(CC)CCCC` (stereo not drawn), the Potency result in [1], in assay [2], in [3], in [4], in assay [5] and in [7] was “inactive” each time. For the same compound, the Potency entry in assay [8], in assay [9], in assay [10], in [11], in [12] and in assay [13] was “inactive” each time. The Potency result in [15], in [16] and in assay [17] was “inactive” in each case. Also, the result in assay [6] and in assay [14] was inactive.

Take `CC(=O)O[C@]1(C(C)=O)CC[C@H]2[C@@H]3C=C(Cl)C4=CC(=O)[C@@H]5C[C@@H]5[C@]4(C)[C@H]3CC[C@@]21C`: the Potency entry in assay [1], in assay [3], in assay [4], in [5], in assay [7] and in assay [10] was “inactive” in each case. The Potency entry in assay [12], in [13] and in [17] was “inactive” throughout. In assay [2], the Potency was 54.5 µM (active). In assay [6], the outcome was inactive.

For the compound `c1ccc(Nc2ccccc2)cc1`, the Potency entry in assay [1], in assay [4], in assay [5], in assay [7], in [8] and in assay [10] was “inactive” in each case. The Potency result in assay [12], in assay [13] and in [17] was “inactive” throughout. The Potency in assay [2] was 24.3 µM (active) and inactive; in assay [3], 43.2 µM (active) and inactive; in assay [9], 48.5 µM (active) and inactive. For the same compound, the compound was classed as inactive in [6] and in [14].

Consider `c1ccc2sc(SSN3CCOCC3)nc2c1`, for which the Potency entry in assay [3], in assay [18], in [7], in [8], in [10] and in [11] was “inactive” in each case. Also, the Potency entry in [12], in assay [13], in [15], in assay [16] and in [17] was “inactive” in each case. Further, in assay [4], the Potency is 30.6 µM (active). In addition, the result in [6] and in assay [14] was inactive.

On to `COc1ccc(OC)c(C(O)CNC(=O)CN)c1` (stereo not drawn), for which the Potency entry in assay [3], in assay [5], in assay [7], in assay [8], in assay [9] and in [10] was “inactive” each time. Moreover, the Potency entry in [11], in assay [12], in [13] and in assay [17] was “inactive” in each case. For the same compound, the call in [6] and in [14] was inactive.

Take `O=C(Nc1ccc([N+](=O)[O-])cc1Cl)c1cc(Cl)ccc1O`: the Potency in assay [3] was 1.93 µM (active) and 1.46 µM (active); in assay [4], 8.63 µM (active) and 92 nM (active); in [5], 2.17 µM (active); in assay [7], 1.37 µM (active) and 1.3 µM (active); in assay [9], 30.6 µM (active); in assay [10], 30.6 µM (active). The Potency in assay [17] was 1.22 µM (active) and 1.46 µM (active). In addition, the activity change, negative = cytotoxicity was -26.7% [at 19 µM] (inactive) in assay [5] and -2.12% [at 18.9 µM] (inactive) in [10]. Further, in [6], the call was inactive. Moreover, the activation in [8] was 2.96% [at 19 µM] (inactive).

On to `CC(C)OC=O`, for which the Potency result in assay [3], in assay [4], in assay [5], in assay [7], in assay [8] and in [9] was “inactive” throughout. Moreover, the Potency entry in assay [10], in assay [12], in [13], in assay [15], in [16] and in assay [17] was “inactive” in each case. The call in assay [6] and in assay [14] was inactive.
